# Rows were chosen to be rich in hits. Some 2.7% of all compounds tested hit in one or more screens of this group.
# KDM5B inh: blocks human KDM5B histone demethylase activity; Q9UGL1; KDM5B demethylase, FDH-coupled NADH fluorescence (FDH is formaldehyde dehydrogenase); Potency, µM (highest dose often 57.7 µM), most hits filed as inhibitors; 2.6% of 220,000 active; active = well fitted inhibition curve with a large enough effect; inconclusive = small, poorly fitted or top-dose-only effect; inactive = no such curve, though single readings can be large or run the other way; also: potency is read from the fitted curve at half-maximal effect; 0% is about no effect; nearly all actives have a fitted effect of over 70% in size
# Target sequence (Q9UGL1 whole entry, looked up): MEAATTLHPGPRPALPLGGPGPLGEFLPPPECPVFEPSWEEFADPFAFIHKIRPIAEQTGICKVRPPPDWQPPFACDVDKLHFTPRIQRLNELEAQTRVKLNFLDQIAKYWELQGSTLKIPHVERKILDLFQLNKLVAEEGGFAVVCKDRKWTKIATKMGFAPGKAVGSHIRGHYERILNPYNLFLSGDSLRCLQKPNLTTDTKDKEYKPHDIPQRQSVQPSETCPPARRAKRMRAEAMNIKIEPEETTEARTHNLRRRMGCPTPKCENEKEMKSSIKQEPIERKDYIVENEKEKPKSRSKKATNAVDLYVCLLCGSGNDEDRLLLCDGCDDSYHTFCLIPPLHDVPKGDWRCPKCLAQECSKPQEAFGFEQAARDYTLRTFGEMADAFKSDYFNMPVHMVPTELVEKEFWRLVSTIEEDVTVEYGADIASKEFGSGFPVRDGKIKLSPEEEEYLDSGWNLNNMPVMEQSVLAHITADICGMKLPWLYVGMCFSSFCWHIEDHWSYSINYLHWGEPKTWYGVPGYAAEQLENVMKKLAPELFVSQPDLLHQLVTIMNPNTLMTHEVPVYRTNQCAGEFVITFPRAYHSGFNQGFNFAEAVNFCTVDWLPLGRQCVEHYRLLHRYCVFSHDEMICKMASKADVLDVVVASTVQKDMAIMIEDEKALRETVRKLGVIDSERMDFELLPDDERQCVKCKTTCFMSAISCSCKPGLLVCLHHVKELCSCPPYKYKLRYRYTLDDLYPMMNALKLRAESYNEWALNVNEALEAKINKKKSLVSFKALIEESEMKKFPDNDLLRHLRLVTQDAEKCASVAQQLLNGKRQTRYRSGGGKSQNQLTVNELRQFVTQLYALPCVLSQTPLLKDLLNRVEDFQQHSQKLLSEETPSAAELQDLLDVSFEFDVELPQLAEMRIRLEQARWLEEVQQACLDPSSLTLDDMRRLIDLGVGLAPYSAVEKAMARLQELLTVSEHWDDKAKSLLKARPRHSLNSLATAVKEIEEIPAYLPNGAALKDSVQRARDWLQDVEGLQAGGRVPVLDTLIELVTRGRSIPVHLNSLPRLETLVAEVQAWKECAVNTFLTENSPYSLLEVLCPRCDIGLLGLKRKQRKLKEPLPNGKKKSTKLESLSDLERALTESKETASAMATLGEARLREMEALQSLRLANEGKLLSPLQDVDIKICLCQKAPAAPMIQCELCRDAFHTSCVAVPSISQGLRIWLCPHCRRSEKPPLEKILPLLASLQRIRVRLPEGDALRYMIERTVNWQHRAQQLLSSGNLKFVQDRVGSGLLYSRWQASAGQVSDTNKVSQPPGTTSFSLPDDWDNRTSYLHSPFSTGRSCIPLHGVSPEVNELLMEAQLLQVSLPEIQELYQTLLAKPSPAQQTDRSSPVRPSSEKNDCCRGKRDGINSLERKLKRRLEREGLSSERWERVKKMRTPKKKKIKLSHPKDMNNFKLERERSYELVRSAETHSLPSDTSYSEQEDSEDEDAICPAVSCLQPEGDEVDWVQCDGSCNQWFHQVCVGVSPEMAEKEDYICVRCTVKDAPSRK
#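 Coupled FDH/NAD⁺ fluorescence readout. KDM5BΔAP 200 nM final; compound titration, 10 min RT preincubation; substrate mix 12.5 µM H3K4me3, 25 µM 2-OG, 50 µM Fe(II), 100 µM ascorbate, 0.25 mM NAD⁺, 0.25 U/mL FDH; ΔRFU over 30 min.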
# IP6K1 inh: IP6K1 kinase inhibition | IP6K1 kinase, ADP-Glo luminescence, 2 h; hits give low values | activity change, % (series mostly up to about 58 µM) | 0.81% of 140,000 active; in the data active = activity change below about -25%; also: % is scaled to controls: 0 for no effect and ±100 for the full control effect
#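 ADP-Glo luminescence measures ADP made by human IP6K1 during a 2 h RT reaction with ATP/IP6 (mix at 1.3 mM/130 uM); top library doses 57.5 and 19.1 uM final.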
# Active calls of the source: *; i = inactive; ? = inconclusive; · = no result given.
SMILES,KDM5B inh,IP6K1 inh
C=CCOc1c(OC)ccc2c1CN(Cc1ccco1)C(=O)CCN2CC(O)Cc1ccccc1 (configuration not stated),·,-9
COc1ccc(-c2cccc(C(=O)NCc3ccccc3)c2)nn1,·,14
COc1cc(CCC(=O)O)cc2c1OCO2,i,·
O=c1cc(-c2cccnc2)oc2c(-c3ccc(O)c(F)c3)nccc12,i,-14
CCn1c(SCC(=O)Nc2ccc3c(c2)OCCO3)nc2c(-c3ccccc3)csc2c1=O,i,·
COCC(=O)N1C[C@H](NC(=O)c2nc3ccccc3n(C)c2=O)[C@@H](C2CC2)C1,22µM*,-2
O=C(NCc1ccccc1Cl)c1ccc2nnc(C3CCCC3)n2c1,·,-5
Cc1ccc(C)c2c(=O)cc(CSc3nnc(-c4cccc(F)c4)n3C)[nH]c12,i,·
Cc1cccc(-c2nocc2CCC(=O)N2CCN(c3cccc(C)c3)CC2)c1,i,11
O=C(Cn1nc2n(c1=O)CCCC2)Nc1ccc2c(c1)OCO2,i,2
CCCNC(=O)Cc1csc2nc(C)c(-c3cc(C)n(-c4ccc(Cl)c(Cl)c4)n3)c(=O)n12,28µM*,16
COc1ccccc1-c1cccc(C(=O)N2CCC[C@H]2C(=O)NCC(F)F)c1,·,13
Cc1cc2cc(C(=O)N3CCN(c4ncccc4C#N)CC3)ccc2o1,28µM*,10
O=C1CC2(CCN(C(=O)c3ccc4c(c3)OCO4)CC2)Oc2ccccc21,25µM*,17
CC(C)(C)c1nnc(Nc2cc(Cl)ccc2Cl)[nH]c1=O,i,·
CSc1cccc(NC(=O)c2cc3c(N4CCSCC4)nc(C)cn3n2)c1,25µM*,-2
Cn1c(SCC(=O)N2CCCc3ccccc32)ncc(C(=O)Nc2ccccc2)c1=O,i,-3
COCCCNC(=O)c1cc2cc(Cl)ccc2nc1C,i,·
O=C1Nc2ccc(-c3ccccc3F)cc2C(=O)N2CCN(C(=O)c3ccco3)C[C@@H]12,35µM*,-1
Cc1nnc(-c2cc(-c3ccsc3)ccn2)n1C(C)C,i,-4
COc1ccccc1-c1[nH]nc2ncc(C(=O)NCc3ccccc3)nc12,32µM*,16
COc1ccc(CC2CCOC3(CCN(C(=O)Nc4ccccc4F)CC3)C2)cc1 (configuration not stated),i,10
Clc1ccc(-c2noc([C@@H]3Cc4nc[nH]c4CN3CC3CCCCC3)n2)cc1,?,10
CCCc1nc(SCC(=O)N2CCOCC2)c2c(C)c(C)sc2n1,i,·
Cc1cc(C(=O)NCC(F)(F)F)c2c(C3CCCN3)noc2n1 (configuration not stated),50µM*,0
SMILES,KDM5B inh,IP6K1 inh
COc1ccc(-n2nc(C)c3c2NC(=O)CC3c2ccccc2OCC(C)C)nn1 (configuration not stated),i,·
O=C(NC1CCC1)c1ccc2c(c1)C1(CCN(CC3CC3)C1)CN2Cc1ccccc1 (configuration not stated),40µM*,-6
COc1cccc(NC(=O)c2cc3c(N(C)Cc4ccccc4)nc(C)cn3n2)c1,28µM*,8
COc1cccc2cc(-c3nnc(SCC(=O)Nc4ccccc4C(C)C)n3N)oc12,i,·
COc1ccc(-c2noc(C(=O)O)c2[C@@H](C)NC(=O)c2ccccc2)cc1,i,18
CSc1ccc(-c2cccc(C(=O)NCC(=O)NCc3cccnc3)c2)cc1,·,1
CNc1cc(C)nc(N2C[C@H]3CN(C(=O)N(C)C)C[C@@]3(C(=O)O)C2)n1,22µM*,11
Cc1noc(-c2ccc3c(c2)OCO3)c1C(=O)NCCC(c1ccccc1)c1ccccc1,20µM*,14
c1ccc(CN2CCn3c(nnc3C3CCCNC3)C2)cc1 (configuration not stated),i,6
CCN(CC)C(=O)Cn1c(=O)n(-c2ccc(Cl)cc2)c(=O)c2c3c(sc21)CCC3,i,-9
COc1ccc(NC2CCCN(C(=O)COc3ccc(C)cc3)C2)cc1 (configuration not stated),i,·
Cn1c(=O)c2c(nc(Sc3ccccc3)n2Cc2ccccc2Cl)n(C)c1=O,i,·
C=CCNC(=O)c1cnn2c1CN(C(C)=O)CC2,i,-12
O=c1cc(-c2ccccn2)oc2c(-c3cccc(CO)c3)nccc12,?,28
CCOc1ccccc1C(=O)Nc1nnc(C2CC2)s1,i,·
CNC(=O)c1cc(-c2ccc(OC)c(OC)c2)cc2c1OCCN2Cc1cccnc1,32µM*,-24
O=C(c1ccccc1)N1CCN(Cc2ccccc2-c2cccnc2)CC1,·,-3
COc1ccc(NC(=O)c2cc3c(N4CCSCC4)nc(C)cn3n2)cc1F,28µM*,13
CCOc1ccccc1CNC(=O)c1c(C)noc1-c1ccc2c(c1)OCO2,28µM*,2
N#Cc1nccnc1N1CCN(C2CCC3(CCNCC3)CC2)CC1,22µM*,12
CCN(CC)C(=O)CC1COc2ccc(C(=O)NCCOC)cc2N1C (configuration not stated),28µM*,13
CCCC(O)CN1CCC(=O)N(C2CCCC2)Cc2cc(F)ccc21 (configuration not stated),·,6
O=C(Nc1cc(-c2cccnc2)nn1-c1ccccc1)c1cccc(Br)c1,·,-2
CC1=C(C(=O)O)N2C(=O)[C@@H](NC(=O)[C@H](N)c3ccc(O)cc3)[C@H]2SC1,·,6
O=C(O)CCCC(=O)N[C@H]1CO[C@H]2[C@@H]1OC[C@@H]2Nc1nccc(-c2ccc3c(c2)OCO3)n1,28µM*,0
SMILES,KDM5B inh,IP6K1 inh
CCOc1ccc2nc(N3CCN(C(=O)CCS(=O)(=O)c4ccccc4)CC3)sc2c1,i,·
Cn1nccc1C(O)c1cc2n(n1)CCN(C/C=C/c1ccccc1)C2 (configuration not stated),32µM*,26
Cc1cc(C)cc(Nc2nc(-c3cccnc3)nc3ccccc23)c1,i,·
O=C(c1ccc(N2CC3CC(C2)[C@H]2CCCC(=O)N2C3)nc1)N1CCN(c2ccc(Cl)cc2)CC1 (some centres not stated),?,0
Cn1c(=O)c2[nH]c(CN3CCN(c4ccccc4)CC3)nc2n(C)c1=O,i,·
Cn1cc(-c2cc3c(ccn3Cc3ccncc3)c(N3CCOCC3)n2)cn1,i,2
C[S+](=O)([O-])NCc1nnc2n1C(C(=O)NCc1ccccc1)CC2 (configuration not stated),·,11
CN(C)C(=O)c1ccc2ccnn2c1,32µM*,6
Clc1ccccc1N/N=C/c1cccc(/C=N/Nc2ccccc2Cl)c1,i,·
O=C(CCc1ncc(-c2ccccc2Cl)o1)Nc1ccc(F)cc1,i,·
CCCCN1CCN(C(=O)CCc2cc3ccc(C)cc3[nH]c2=O)CC1,i,19
N#C/C(=C\c1ccc(-c2cccc(Cl)c2Cl)o1)c1ccccc1,i,·
N#Cc1cccc(CN2CCC3(CC2)CN(c2ncccn2)CC3CO)c1 (configuration not stated),28µM*,18
O=C(c1n[nH]c2c1CCCC2)N1CCCC2(C1)Nc1cccnc1NC2=NC1CCCC1 (configuration not stated),25µM*,0

# Screens (PubChem)
